Values joined by “and” are separate entries in the source; they are usually repeats but may differ in a detail not shown here. Equal entries are not always repeated. Results filed as inconclusive are left out. Active and inactive are the calls of the source. Unless noted, the call rests on the fitted dose curve; in most records, active means well fitted curve in the direction sought with a large enough effect in the repeat runs; inconclusive means weak or mixed curves; inactive means no such curve, though single readings can be large; an effect the other way counts as inactive or inconclusive.
Experiments:
[1] = Human pregnane X receptor (PXR) small molecule agonists, qHTS cell viability counter screen (AID 1346977); further: nearly all actives have a fitted effect of over 50% in size; further: potency means the concentration at half of the fitted maximal effect
How it was run: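 Readout is CellTiter-Fluor fluorescence from PXR-Luc HepG2 cells. Plated cells rested 5hr, then were treated with compounds for 24hr at 37C and 5% CO2, with reagent present during the last hour.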

[2] = Caspase-3/7 induction in HepG2 cells by small molecules, qHTS assay (AID 1346978); further: nearly all actives have a fitted effect of over 15% in size
How it was run: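 Wild-type HepG2 cells, 2,000/well, settled 5 hr at 37 C and 5% CO2, then compound-treated for 17 hr; caspase-3/7 activity read by luminescent Caspase-Glo 3/7 after 30 min at room temperature.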

[3] = Caspase-3/7 induction in CHO-K1 cells by small molecules, qHTS cell viability counter screen (AID 1346979); further: nearly all actives have a fitted effect of over 35% in size; further: potency means the concentration at half of the fitted maximal effect
How it was run: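 To flag cytotoxic compounds, treated CHO-K1 wild-type cells were given CellTiter-Fluor at 16hr and read fluorescently after 1hr at 37C; the caspase-3/7 luminescence was measured in these same wells.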

[4] = Caspase-3/7 induction in CHO-K1 cells by small molecules, qHTS assay (AID 1346980); further: nearly all actives have a fitted effect of over 15% in size
How it was run: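 Wild-type CHO-K1 cells exposed to compounds for 17hr at 37 C, 5% CO2. Caspase-3/7 activity then measured by Caspase-Glo 3/7 luminescence after 30min at room temperature.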

[5] = Caspase-3/7 induction in HepG2 cells by small molecules, qHTS cell viability counter screen (AID 1346981); further: nearly all actives have a fitted effect of over 30% in size; further: potency means the concentration at half of the fitted maximal effect
How it was run: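 Fluorescence read-out of live-cell protease activity (CellTiter-Fluor) after 1 hr with reagent. This was measured in the same wells as the caspase-3/7 luminescence, on HepG2 cells exposed to DMSO-dissolved compounds for 16 hr at 37 C.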

[6] = target: Nuclear receptor subfamily 1 group I member 2 (Homo sapiens) (UniProt O75469); assay: Human pregnane X receptor (PXR) small molecule agonists, qHTS assay (AID 1346982); further: nearly all actives have a fitted effect of over 35% in size; further: potency means the concentration at half of the fitted maximal effect
How it was run: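 HepG2 PXR-Luc reporter line, 5% charcoal-stripped FBS; 5 hr pre-incubation, compound (DMSO) 24 hr at 37 C/5% CO2; ONE-Glo 30 min RT; luminescence read-out.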

[7] = target: Acetylcholinesterase (Homo sapiens) (UniProt P22303); assay: Acetylcholinesterase (AChE) small molecule antagonists: colormetric cell-based qHTS assay (AID 1347395; calls by dose curve; further: nearly all actives have a fitted effect of over 30% in size; further: potency means the concentration at half of the fitted maximal effect)
How it was run: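 Neuroblastoma line SH-SY5Y supplied the enzyme; cells were preincubated with compound for 30 min at 37 C and 5% CO2. Acetylthiocholine with DTNB was then added for 90 min at 37 C, and thiocholine was measured by colour.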

[8] = target: Acetylcholinesterase (Homo sapiens) (UniProt P22303); assay: Acetylcholinesterase (AChE) small molecule antagonists: enzyme-based qHTS assay (AID 1347397; calls by dose curve; further: nearly all actives have a fitted effect of over 55% in size; further: potency means the concentration at half of the fitted maximal effect); conditions: Potency: AChE enzyme activity inhibition
How it was run: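 In this quantitative HTS, compounds from the Tox21 10K collection were preincubated 30 min at ambient temperature with recombinant human AChE dispensed at 50 mU/mL. Hydrolysis of acetylthiocholine was then followed for 10 min by DTNB colour development.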

[9] = target: Acetylcholinesterase (Homo sapiens) (UniProt P22303); assay: Acetylcholinesterase (AChE) small molecule antagonists: enzyme-based qHTS assay with human liver microsomes (AID 1347399; calls by dose curve; further: nearly all actives have a fitted effect of over 60% in size; further: potency means the concentration at half of the fitted maximal effect); conditions: Potency: qHTS inhibition
How it was run: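 Recombinant human AChE (50 mU/mL in the enzyme mix) and human liver microsomes (0.25 mg/mL final) were preincubated with compound and NADPH (0.25 mg/mL final) for 30 min at 37 C. Acetylthiocholine/DTNB was then added; thiocholine was read colorimetrically after 10 min at room temperature.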

[10] = target: Cytochrome P450 2D6 (Homo sapiens) (UniProt P10635); assay: Cytochrome P450 Family 2 Subfamily D Member 6 (CYP2D6) small molecule antagonists: luciferase reporter qHTS assay (AID 1671196); further: nearly all actives have a fitted effect of over 50% in size; further: potency means the concentration at half of the fitted maximal effect
How it was run: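 Luminogenic proluciferin substrate, CYP2D6 enzyme; 10 min RT preincubation with compound, NADPH regeneration system added, 1 h RT. Stop/detection reagent, 20 min RT, luminescence read (RLU). Signal proportional to CYP activity.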

[11] = target: Cytochrome P450 2C19 (Homo sapiens) (UniProt P33261); assay: Cytochrome P450 Family 2 Subfamily C Member 19 (CYP2C19) small molecule antagonists: luciferase reporter qHTS assay (AID 1671197); further: nearly all actives have a fitted effect of over 65% in size; further: potency means the concentration at half of the fitted maximal effect
How it was run: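 CYP2C19 P450-Glo, 1536-well qHTS. Cpd + enzyme/proluciferin substrate 10 min RT; + NADPH regen, 37C 1 h; stop with luciferin detection reagent, 20 min RT, luminescence (RLU). Pos ctrl ketoconazole.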

[12] = target: Cytochrome P450 1A2 (Homo sapiens) (UniProt P05177); assay: Cytochrome P450 Family 1 Subfamily A Member 2 (CYP1A2) small molecule antagonists: luciferase reporter qHTS assay (AID 1671199); further: nearly all actives have a fitted effect of over 50% in size; further: potency means the concentration at half of the fitted maximal effect
How it was run: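 Luminescence readout (relative luminescence units) after luciferin detection reagent, 20 min RT. Preceded by 1 h room-temperature CYP1A2 reaction with NADPH regeneration solution following 10 min compound preincubation with enzyme and proluciferin substrate. Furafylline positive control.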

[13] = target: Voltage-gated inwardly rectifying potassium channel KCNH2 (Homo sapiens) (UniProt Q12809); assay: Human Ether-a-go-go-Related Gene (hERG) channel small molecule antagonists: fluorescence cell-based qHTS assay (AID 1671200);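 further: hERG-expressing U2OS cells given a thallium stimulus after FluxOR II dye loading; series mostly up to about 77 µM; nearly all actives have a fitted effect of over 50% in size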
How it was run: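 Measured: Tl+ flux via fluorescence (480/540 nm) in hERG-expressing U2OS cells after 1 h dye loading at room temperature.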

[14] = target: Cytochrome P450 3A4 (Homo sapiens) (UniProt P08684); assay: Cytochrome P450 Family 3 Subfamily A Member 4 (CYP3A4) small molecule antagonists: luciferase reporter qHTS assay (AID 1671201); further: nearly all actives have a fitted effect of over 50% in size; further: potency means the concentration at half of the fitted maximal effect
How it was run: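 Setup: enzyme-substrate mix, compound pin transfer, 10 min RT. Reaction: NADPH regeneration solution, 1 h RT. Readout: detection reagent stops turnover, luminescence measured after 20 min, expressed in relative luminescence units.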

[15] = target: Acetylcholinesterase (Homo sapiens) (UniProt P22303); assay: Acetylcholinesterase (AChE) small molecule antagonists: fluorescence cell-based qHTS assay (AID 1347398; calls by dose curve; further: nearly all actives have a fitted effect of over 50% in size; further: potency means the concentration at half of the fitted maximal effect); conditions: Potency: AChE activity
How it was run: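 Cells (SH-SY5Y) attached overnight, were dosed with compound or DMSO vehicle for 30 min at 37 C, and then incubated 40 min at room temperature with acetylthiocholine and Thiolite Green; green fluorescence indexed AChE activity.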

[16] = target: Cytochrome P450 2C9 (Homo sapiens) (UniProt P11712); assay: Cytochrome P450 Family 2 Subfamily C Member 9 (CYP2C9) small molecule antagonists: luciferase reporter qHTS assay (AID 1671198); further: nearly all actives have a fitted effect of over 50% in size; further: potency means the concentration at half of the fitted maximal effect
How it was run: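 P450-Glo proluciferin substrate with CYP2C9 enzyme; 10 min RT preincubation, then NADPH regeneration 1 h at 37C; luciferin detection reagent 20 min RT, luminescence in relative luminescence units.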

Measured: Potency

Chain of Acetylcholinesterase (Homo sapiens) (P22303 whole entry, looked up): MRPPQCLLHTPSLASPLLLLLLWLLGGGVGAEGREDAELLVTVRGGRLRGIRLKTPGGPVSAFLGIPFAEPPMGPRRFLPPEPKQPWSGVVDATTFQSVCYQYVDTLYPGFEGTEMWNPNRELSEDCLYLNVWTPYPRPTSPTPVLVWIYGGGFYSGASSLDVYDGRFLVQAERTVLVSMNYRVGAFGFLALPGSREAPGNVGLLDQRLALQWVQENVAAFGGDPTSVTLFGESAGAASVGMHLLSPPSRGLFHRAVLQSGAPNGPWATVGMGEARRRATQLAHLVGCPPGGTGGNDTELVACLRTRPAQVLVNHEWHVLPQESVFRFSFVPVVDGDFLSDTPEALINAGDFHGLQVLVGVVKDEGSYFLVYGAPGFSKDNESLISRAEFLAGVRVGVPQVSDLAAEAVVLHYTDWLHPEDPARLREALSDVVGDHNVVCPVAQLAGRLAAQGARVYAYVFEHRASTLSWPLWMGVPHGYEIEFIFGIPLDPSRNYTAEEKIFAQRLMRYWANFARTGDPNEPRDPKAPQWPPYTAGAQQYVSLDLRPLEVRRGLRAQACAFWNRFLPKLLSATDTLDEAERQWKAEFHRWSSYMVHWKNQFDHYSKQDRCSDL
Chain of Cytochrome P450 1A2 (Homo sapiens) (P05177 whole entry, looked up): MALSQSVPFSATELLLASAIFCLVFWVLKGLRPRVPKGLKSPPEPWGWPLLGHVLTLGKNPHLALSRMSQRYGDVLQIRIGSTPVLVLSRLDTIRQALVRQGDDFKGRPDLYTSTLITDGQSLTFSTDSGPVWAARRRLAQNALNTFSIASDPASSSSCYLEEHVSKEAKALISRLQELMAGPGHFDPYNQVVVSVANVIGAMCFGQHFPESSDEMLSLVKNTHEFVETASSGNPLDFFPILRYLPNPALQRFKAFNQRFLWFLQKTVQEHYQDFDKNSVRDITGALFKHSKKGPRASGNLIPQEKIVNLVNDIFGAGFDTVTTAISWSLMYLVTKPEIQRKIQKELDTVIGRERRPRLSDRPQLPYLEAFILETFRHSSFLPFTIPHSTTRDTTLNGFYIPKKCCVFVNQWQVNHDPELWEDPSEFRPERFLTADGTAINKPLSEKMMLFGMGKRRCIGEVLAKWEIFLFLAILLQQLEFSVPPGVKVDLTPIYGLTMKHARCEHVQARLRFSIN
Chain of Voltage-gated inwardly rectifying potassium channel KCNH2 (Homo sapiens) (Q12809 whole entry, looked up): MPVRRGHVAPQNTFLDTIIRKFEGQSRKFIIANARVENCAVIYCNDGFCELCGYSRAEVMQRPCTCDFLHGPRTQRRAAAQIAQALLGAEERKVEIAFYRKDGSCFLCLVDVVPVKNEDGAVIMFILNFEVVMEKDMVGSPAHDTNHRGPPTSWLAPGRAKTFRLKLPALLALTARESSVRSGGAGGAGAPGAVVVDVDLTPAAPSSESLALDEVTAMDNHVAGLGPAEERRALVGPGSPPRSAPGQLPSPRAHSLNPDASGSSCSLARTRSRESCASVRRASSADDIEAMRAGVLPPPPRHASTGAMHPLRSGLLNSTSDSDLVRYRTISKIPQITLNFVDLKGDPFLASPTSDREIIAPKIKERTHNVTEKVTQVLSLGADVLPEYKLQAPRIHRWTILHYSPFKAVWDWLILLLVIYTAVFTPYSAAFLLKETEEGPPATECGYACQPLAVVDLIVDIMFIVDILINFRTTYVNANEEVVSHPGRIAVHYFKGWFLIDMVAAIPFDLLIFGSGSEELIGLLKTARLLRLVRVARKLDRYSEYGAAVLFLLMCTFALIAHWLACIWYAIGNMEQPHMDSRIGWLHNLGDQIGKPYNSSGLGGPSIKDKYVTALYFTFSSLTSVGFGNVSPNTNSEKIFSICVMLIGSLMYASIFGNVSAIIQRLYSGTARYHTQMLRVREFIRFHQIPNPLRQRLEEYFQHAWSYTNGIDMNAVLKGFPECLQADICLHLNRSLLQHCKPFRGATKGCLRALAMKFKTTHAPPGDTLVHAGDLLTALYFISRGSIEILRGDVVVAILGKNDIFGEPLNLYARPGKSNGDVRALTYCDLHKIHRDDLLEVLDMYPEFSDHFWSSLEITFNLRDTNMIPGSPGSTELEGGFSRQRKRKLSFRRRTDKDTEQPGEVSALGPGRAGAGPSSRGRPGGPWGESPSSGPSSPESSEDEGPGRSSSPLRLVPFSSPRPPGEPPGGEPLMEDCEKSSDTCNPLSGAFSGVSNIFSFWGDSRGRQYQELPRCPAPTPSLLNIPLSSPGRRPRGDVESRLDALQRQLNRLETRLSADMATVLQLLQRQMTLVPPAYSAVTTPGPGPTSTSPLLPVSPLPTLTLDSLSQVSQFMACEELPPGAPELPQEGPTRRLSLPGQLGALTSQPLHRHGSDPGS
Chain of Cytochrome P450 2C19 (Homo sapiens) (P33261 whole entry, looked up): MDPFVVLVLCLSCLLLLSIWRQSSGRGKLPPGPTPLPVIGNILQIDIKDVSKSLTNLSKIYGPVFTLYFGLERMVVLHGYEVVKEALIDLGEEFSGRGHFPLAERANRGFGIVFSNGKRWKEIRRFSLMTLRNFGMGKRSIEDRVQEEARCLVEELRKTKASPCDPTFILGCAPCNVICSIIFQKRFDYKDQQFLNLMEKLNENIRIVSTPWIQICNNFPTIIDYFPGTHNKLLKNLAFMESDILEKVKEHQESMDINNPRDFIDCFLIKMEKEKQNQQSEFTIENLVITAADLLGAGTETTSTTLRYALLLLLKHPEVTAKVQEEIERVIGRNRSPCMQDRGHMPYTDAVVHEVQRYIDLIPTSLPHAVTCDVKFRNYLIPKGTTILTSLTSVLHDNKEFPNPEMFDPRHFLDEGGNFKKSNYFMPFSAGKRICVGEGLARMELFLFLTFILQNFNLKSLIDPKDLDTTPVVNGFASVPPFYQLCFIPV
Chain of Cytochrome P450 2D6 (Homo sapiens) (P10635 whole entry, looked up): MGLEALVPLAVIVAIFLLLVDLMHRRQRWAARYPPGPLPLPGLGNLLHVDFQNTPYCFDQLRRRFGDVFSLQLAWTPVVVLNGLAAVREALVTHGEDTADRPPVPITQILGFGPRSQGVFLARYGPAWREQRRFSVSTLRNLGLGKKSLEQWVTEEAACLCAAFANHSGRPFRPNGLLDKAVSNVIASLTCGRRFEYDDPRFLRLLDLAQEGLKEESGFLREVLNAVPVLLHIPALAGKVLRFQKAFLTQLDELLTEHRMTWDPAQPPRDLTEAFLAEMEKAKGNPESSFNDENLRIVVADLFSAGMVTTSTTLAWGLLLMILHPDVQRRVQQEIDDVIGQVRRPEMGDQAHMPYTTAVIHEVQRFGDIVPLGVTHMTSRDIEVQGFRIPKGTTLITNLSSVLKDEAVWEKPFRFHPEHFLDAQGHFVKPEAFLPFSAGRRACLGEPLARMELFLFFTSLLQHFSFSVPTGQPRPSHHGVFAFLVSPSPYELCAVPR
Chain of Cytochrome P450 3A4 (Homo sapiens) (P08684 whole entry, looked up): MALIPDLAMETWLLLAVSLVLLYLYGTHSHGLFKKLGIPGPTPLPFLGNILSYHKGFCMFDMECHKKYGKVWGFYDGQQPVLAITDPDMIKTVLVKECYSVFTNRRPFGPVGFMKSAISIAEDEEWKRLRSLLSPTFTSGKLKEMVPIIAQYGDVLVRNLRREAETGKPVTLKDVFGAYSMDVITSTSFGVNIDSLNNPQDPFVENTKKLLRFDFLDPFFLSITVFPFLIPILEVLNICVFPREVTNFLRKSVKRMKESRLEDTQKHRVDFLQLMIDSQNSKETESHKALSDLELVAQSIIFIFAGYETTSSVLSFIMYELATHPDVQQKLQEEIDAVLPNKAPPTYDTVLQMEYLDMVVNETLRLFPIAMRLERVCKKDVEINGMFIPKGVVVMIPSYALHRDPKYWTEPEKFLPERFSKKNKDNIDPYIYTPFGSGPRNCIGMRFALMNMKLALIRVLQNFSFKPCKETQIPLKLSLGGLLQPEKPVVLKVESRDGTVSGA
Chain of Cytochrome P450 2C9 (Homo sapiens) (P11712 whole entry, looked up): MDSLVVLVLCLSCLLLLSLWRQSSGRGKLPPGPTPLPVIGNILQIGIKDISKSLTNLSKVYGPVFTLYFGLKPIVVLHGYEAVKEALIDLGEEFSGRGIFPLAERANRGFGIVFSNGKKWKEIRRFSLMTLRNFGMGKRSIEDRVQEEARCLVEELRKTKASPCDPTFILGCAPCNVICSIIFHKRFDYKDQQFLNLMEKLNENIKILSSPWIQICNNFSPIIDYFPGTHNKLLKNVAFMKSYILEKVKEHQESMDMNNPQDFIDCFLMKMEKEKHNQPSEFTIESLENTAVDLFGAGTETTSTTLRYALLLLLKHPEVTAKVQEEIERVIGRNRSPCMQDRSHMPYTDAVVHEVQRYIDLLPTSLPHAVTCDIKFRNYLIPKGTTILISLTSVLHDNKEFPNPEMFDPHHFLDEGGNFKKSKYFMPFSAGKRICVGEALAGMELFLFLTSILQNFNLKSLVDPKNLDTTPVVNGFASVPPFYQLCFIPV
Chain of Nuclear receptor subfamily 1 group I member 2 (Homo sapiens) (O75469 whole entry, looked up): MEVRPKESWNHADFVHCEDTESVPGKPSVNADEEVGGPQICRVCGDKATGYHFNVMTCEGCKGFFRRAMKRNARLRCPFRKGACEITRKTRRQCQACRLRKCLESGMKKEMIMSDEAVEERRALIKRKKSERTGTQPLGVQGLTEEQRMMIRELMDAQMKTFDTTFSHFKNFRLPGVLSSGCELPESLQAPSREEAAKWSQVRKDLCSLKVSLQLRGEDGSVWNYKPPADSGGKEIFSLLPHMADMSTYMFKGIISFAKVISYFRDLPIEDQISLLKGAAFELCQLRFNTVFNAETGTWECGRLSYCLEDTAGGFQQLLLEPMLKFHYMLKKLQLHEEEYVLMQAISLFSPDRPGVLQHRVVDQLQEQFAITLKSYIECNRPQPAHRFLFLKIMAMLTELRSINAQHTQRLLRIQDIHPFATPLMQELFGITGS

CCOC(=O)CBr
active: [10] 40.1 µM | [11] 40.1 µM | [12] 63.6 µM
inactive: [1] | [2] | [3] | [4] | [5] | [6] | [7] | [8] | [9] | [13] | [14]

CCOP(=O)(OCC)SCCSCC
inactive: [1] | [2] | [3] | [4] | [5] | [16] | [13] | [14]
active: [6] 58.3 µM | [7] 3.4 µM and 7.96 µM | [8] 7.61 µM and 20 µM | [15] 3.03 µM and 10 µM | [9] 17 µM and 35.6 µM | [11] 21.4 µM and 35.6 µM | [12] 34 µM

Cn1cc[n+](C)c1 (tested in a mixture with another compound)
inactive: [1] | [2] | [3] | [4] | [5] | [6] | [7] | [8] | [9] | [10] | [16] | [12] | [13] | [14]

Brc1ccccc1
inactive: [1] | [2] | [3] | [4] | [5] | [6] | [7] | [15] | [9] | [10] | [16] | [13]

O=[N+]([O-])c1ccccc1CCl
inactive: [1] | [2] | [3] | [4] | [5] | [8] | [15] | [9] | [16] | [13] | [14]
active: [6] 0.0039 µM

CCCCC(CC)COP(=O)(Oc1ccccc1)Oc1ccccc1 (stereo not given)
inactive: [1] | [2] | [3] | [4] | [5] | [7] | [8] | [9] | [10]
active: [6] 7.7 µM | [11] 2.83 µM | [16] 3.99 µM | [12] 25.2 µM | [14] 5.64 µM

Nc1nc(N)nc(N)n1
inactive: [1] | [2] | [3] | [4] | [5] | [6] | [7] | [8] | [15] | [9] | [10] | [16] | [13] | [14]
active: [12] 31.8 µM

Cc1cc(=O)[nH]o1
inactive: [1] | [2] | [3] | [4] | [5] | [6] | [7] | [8] | [15] | [9] | [10] | [12] | [13] | [14]
active: [16] 110 µM

CC(Cl)Cl
inactive: [1] | [2] | [3] | [4] | [5] | [6] | [7] | [8] | [9] | [10] | [11] | [16] | [13] | [14]

O=S(=O)(Cl)c1ccccc1
inactive: [1] | [2] | [3] | [4] | [5] | [6] | [7] | [15] | [9] | [11] | [16] | [12] | [13]

O=S1(=O)OC(c2cc(Br)c(O)c(Br)c2)(c2cc(Br)c(O)c(Br)c2)c2ccccc21
inactive: [2] | [4] | [6] | [7] | [8] | [9] | [13]
active: [1] 12.5 µM | [3] 25 µM | [5] 25 µM | [10] 58 µM | [11] 73 µM | [16] 16.3 µM | [12] 32.6 µM

NC(=O)CI
active: [6] 69.1 µM | [10] 63.8 µM | [11] 80.4 µM | [16] 63.8 µM | [12] 35.9 µM
inactive: [1] | [2] | [3] | [4] | [5] | [8] | [15] | [9] | [13] | [14]

N#CCc1ccccc1
inactive: [1] | [2] | [3] | [4] | [5] | [6] | [7] | [8] | [15] | [9] | [11] | [16] | [13] | [14]

COC(=O)C(C)N(C(=O)Cc1ccccc1)c1c(C)cccc1C (stereo not given)
inactive: [1] | [2] | [3] | [4] | [5] | [7] | [8] | [9] | [12] | [13]
active: [6] 10.9 µM | [11] 3.56 µM | [16] 22.4 µM

COC(C)(C)CCC[C@H](C)C/C=C/C(C)=C/C(=O)OC(C)C
active: [6] 24.3 µM | [11] 17.8 µM | [16] 22.4 µM | [12] 35.6 µM | [14] 20 µM
inactive: [1] | [2] | [3] | [4] | [5] | [7] | [8] | [15] | [9] | [13]

c1ccc(C2CC2)c(OCC2=NCCN2)c1
inactive: [1] | [2] | [3] | [4] | [5] | [6] | [8] | [15] | [9] | [11] | [16] | [13]
active: [10] 4.36 µM

CCOP(=S)(OCC)SCSCC
inactive: [1] | [2] | [3] | [4] | [5] | [6] | [8] | [9] | [13]
active: [7] 63.3 µM | [11] 20 µM | [16] 35.6 µM | [12] 22.4 µM | [14] 6.33 µM

O=C(O)CC(Cl)C(=O)O (stereo not given)
inactive: [1] | [2] | [3] | [4] | [5] | [6] | [8] | [15] | [9] | [10] | [11] | [16] | [12] | [13]

Source: PubChem BioAssay (Tox21)
